Inconclusive results are not listed. Entries that show only a call come without a potency. Activity calls are given as the source filed them. Calls come from the whole dose curve; as a rule, active = well fitted inhibition curve with a large enough effect in the repeat runs; inconclusive = weak or mixed curves; inactive = no such curve, though single readings can be large or run the other way.
Target: Estrogen receptor (Homo sapiens) (UniProt P03372)
Assay: qHTS assay to identify small molecule antagonists of the estrogen receptor alpha (ER-alpha) signaling pathway using the BG1 cell line in the presence of 0.1 nM 17-beta-estradiol (AID 1259244); note: nearly all actives have a fitted effect of over 50% in size
Settings: VM7Luc4E2 (BG1) ERE-luciferase, antagonist mode, 0.1 nM E2, 22 h; series mostly up to 92.4 µM
From the text: National Center for Advancing Translational Sciences [NCATS]
NIH Chemical Genomics Center [NCGC]
U.S. Environmental Protection Agency [EPA]
National Institutes of Environmental Health Sciences [NIEHS]
National Toxicology Program [NTP]
U.S. Food and Drug Administration [FDA]
Estrogen receptor (ER), a member of the nuclear hormone receptor plays an important role in development, metabolic homeostasis and reproduction. Two subtypes of ER, ER-alpha and ER-beta, have similar expression patterns with some uniqueness in both types. Endocrine disrupting chemicals (EDCs) and their interactions with steroid hormone receptors like ER causes disruption of normal endocrine function. Therefore, it is important to understand the effect of environmental chemicals in ER signaling pathway. For identifying ER antagonists, VM7Luc4E2 cell line was used to screen against Tox21 compound libraries.
VM7Luc4E2 cell line (provided by Denison MS, University of California) endogenously express full-length ER-alpha and is stably transfected with a plasmid containing four estrogen responsive elements (ERE) upstream of a luciferase reporter gene. The current screening for identification of ER-alpha inhibitors against Tox21 compound libraries used lower concentration (0.1 nM) of 17beta-Estradiol as a stimulator.
Tox21 Assay Protocol Summary:
VM7Luc4E2 cells were cultured in phenol red free assay medium containing 10% charcoal stripped FBS for 5 days prior to the assay. The cells were dispensed at 4,000 cells/well in 4 uL of assay medium into white wall/solid-bottom 1536-well plates (Corning Life Sciences, Corning, NY) using a Multidrop Combi (ThermoFisher Scientific, Waltham, MA) dispenser. After the assay plates were incubated at 37C and 5% CO2 for 24 hr, 23 nL of compounds dissolved in DMSO, positive controls or DMSO only was transferred to the assay plates by a Pintool station (Kalypsys, San Diego, CA). The transfer of compounds was followed by the addition of 1 uL of 0.1 nM (final concentration) agonist (17beta-Estradiol)/assay medium using a Flying Reagent Dispenser (FRD, Aurora Discovery, San Diego, CA). The plates were incubated at 37C and 5% CO2 for 22 hr. For luciferase reporter gene assay, 4 uL of ONE-Glo reagent (Promega Corporation, Madison, WI) was added to each well using the FRD and after 30 min incubation at room temperature luminescence intensity was measured using ViewLux plate reader (PerkinElmer, Shelton, CT).
Potency is the fitted concentration of half-maximal effect.

Estrogen receptor (Homo sapiens), sequence (P03372 whole entry, looked up): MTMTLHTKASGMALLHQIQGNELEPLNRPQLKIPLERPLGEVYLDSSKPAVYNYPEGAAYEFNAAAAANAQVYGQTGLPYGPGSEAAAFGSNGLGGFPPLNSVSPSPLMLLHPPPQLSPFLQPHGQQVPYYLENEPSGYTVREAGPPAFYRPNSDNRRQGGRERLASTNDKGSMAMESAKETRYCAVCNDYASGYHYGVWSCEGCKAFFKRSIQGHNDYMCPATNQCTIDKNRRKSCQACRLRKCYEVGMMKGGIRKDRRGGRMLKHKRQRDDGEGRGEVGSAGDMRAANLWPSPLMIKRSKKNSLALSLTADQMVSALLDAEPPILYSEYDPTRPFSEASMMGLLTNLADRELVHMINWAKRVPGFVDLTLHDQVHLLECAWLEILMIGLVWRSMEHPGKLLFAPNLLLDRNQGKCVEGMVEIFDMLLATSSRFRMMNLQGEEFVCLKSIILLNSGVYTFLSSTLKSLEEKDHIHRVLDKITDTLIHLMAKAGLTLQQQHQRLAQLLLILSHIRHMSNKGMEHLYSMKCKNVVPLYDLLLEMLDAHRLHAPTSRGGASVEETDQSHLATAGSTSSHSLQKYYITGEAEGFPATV

Question: With Nc1ccc(Cl)cc1C(=O)c1ccccc1F as the molecule, how does the Potency read?
Answer: The Potency was “inactive”.

Question: CNC(=O)Oc1cc(C)cc(C(C)C)c1 was tested. Which Potency did it give?
Answer: The Potency was “inactive”.

Question: How did the Potency turn out when COP(=O)(OC)Oc1ccc([N+](=O)[O-])cc1 was run?
Answer: The Potency was “inactive”.

Question: For Oc1cc(Cl)cc(Cl)c1, which Potency is on record?
Answer: The Potency was “inactive”.

Question: How did the Potency turn out when ClC1=C(Cl)[C@]2(Cl)[C@H]3[C@H]([C@@H]4C=C[C@H]3C4)[C@@]1(Cl)C2(Cl)Cl was run?
Answer: The Potency was “inactive”.

Question: Clc1ccc(C2(Cn3cncn3)OCCO2)c(Cl)c1 was tested. Which Potency did it give?
Answer: The Potency was “inactive”.

Question: ClSC(Cl)(Cl)Cl was tested. Which Potency did it give?
Answer: The Potency was “inactive”.

Question: Which Potency does the source give for Cc1ccc([N+](=O)[O-])[c]2c1[O][Hg]2 here?
Answer: Its Potency is 7.5 µM (active).

Question: For C=CCBr, which Potency is on record?
Answer: The Potency was “inactive”.

Question: For C#CCO, which Potency is on record?
Answer: The Potency was “inactive”.

Question: Which Potency does the source give for C=CC(=O)[O][Sn]([CH2]CCC)([CH2]CCC)[CH2]CCC here?
Answer: Its Potency is 1.72 µM (active).

Question: C[C@H]1[C@H](c2ccc(Cl)cc2)SC(=O)N1C(=O)NC1CCCCC1 was tested. Which Potency did it give?
Answer: The Potency was 61.1 µM (active).

Question: Which Potency does the source give for CC(C)Br here?
Answer: The Potency was “inactive”.

Question: For CNC(=O)/C=C(\C)OP(=O)(OC)OC, which Potency is on record?
Answer: The Potency was “inactive”.

Question: For c1csc(-c2ccc(-c3cccs3)s2)c1, which Potency is on record?
Answer: The Potency was “inactive”.

Question: Which Potency does the source give for CC(C)[C@@H](Nc1ccc(C(F)(F)F)cc1Cl)C(=O)OC(C#N)c1cccc(Oc2ccccc2)c1 (stereo not given in full) here?
Answer: Its Potency is “inactive”.

Question: With O=NN(CCO)CCO as the molecule, how does the Potency read?
Answer: Its Potency is “inactive”.

Question: For Cc1ccccc1OP(=O)(Oc1ccccc1C)Oc1ccccc1C, which Potency is on record?
Answer: Its Potency is “inactive”.

Question: N#CSCc1ccccc1 was tested. Which Potency did it give?
Answer: Its Potency is “inactive”.

Question: How did the Potency turn out when O=C(Cl)c1ccccc1F was run?
Answer: Its Potency is “inactive”.

Question: With CCC(OC(C)=O)C(CC(C)NC)(c1ccccc1)c1ccccc1 (stereo not given) as the molecule, how does the Potency read?
Answer: Its Potency is 69.2 µM (active).

Question: CC(=O)C(Cl)C(=O)N(C)C (stereo not given) was tested. Which Potency did it give?
Answer: Its Potency is “inactive”.

Question: For S=C=Nc1ccccc1, which Potency is on record?
Answer: Its Potency is “inactive”.

Question: Which Potency does the source give for CC(C)N(C(=O)SC/C(Cl)=C/Cl)C(C)C here?
Answer: The Potency was “inactive”.

Question: CCN(CC)C(=O)N[C@@H]1C=C2c3cccc4[nH]cc(c34)C[C@@H]2N(C)C1 was tested. Which Potency did it give?
Answer: Its Potency is “inactive”.

Question: O=C(O)[C@H](O)[C@@H](O)C(=O)O was tested. Which Potency did it give?
Answer: Its Potency is “inactive”.

Question: Which Potency does the source give for CCCCC/C=C\C/C=C\C/C=C\C/C=C\CCCC(=O)NCC(=O)O here?
Answer: Its Potency is “inactive”.

Question: How did the Potency turn out when CCCCN(CCCC)C(=S)[S-].CCCCN(CCCC)C(=S)[S-].[Ni+2] was run?
Answer: Its Potency is “inactive”.

Question: With CCCCc1ccccc1 as the molecule, how does the Potency read?
Answer: Its Potency is “inactive”.

Question: For CN1C2CCC(C)(C)C1CC(OC(=O)C(O)(c1cccs1)c1cccs1)C2 (stereo not given), which Potency is on record?
Answer: Its Potency is “inactive”.

Question: With CCCCC(CC)COC(=O)c1ccccc1C(=O)OCC(CC)CCCC (stereo not given) as the molecule, how does the Potency read?
Answer: The Potency was “inactive”.

Question: How did the Potency turn out when Cc1ccc2cc3c(ccc4ccccc43)c3c2c1CC3 was run?
Answer: Its Potency is 0.546 µM (active).

Question: Which Potency does the source give for C=CC(=C)C here?
Answer: The Potency was “inactive”.

Question: For [F][Sn]([c]1ccccc1)([c]1ccccc1)[c]1ccccc1, which Potency is on record?
Answer: The Potency was 2.73 µM (active).

Question: How did the Potency turn out when CN1CCc2cc(Cl)c(O)cc2[C@H]2c3ccccc3CC[C@@H]21 was run?
Answer: Its Potency is “inactive”.

Question: CCN(CC)CCc1c[nH]c2ccccc12 was tested. Which Potency did it give?
Answer: Its Potency is “inactive”.

Question: For COc1nc(C)nc(NC(=O)NS(=O)(=O)c2ccccc2Cl)n1, which Potency is on record?
Answer: Its Potency is “inactive”.

Question: With O=P(Cl)(Cl)Cl as the molecule, how does the Potency read?
Answer: Its Potency is “inactive”.

Question: For CC1CN1 (stereo not given), which Potency is on record?
Answer: The Potency was “inactive”.

Question: For N#Cc1c[nH]cc1-c1cccc2c1OC(F)(F)O2, which Potency is on record?
Answer: The Potency was 24.3 µM (active).

From PubChem BioAssay (Tox21)
